Experimental data published in PubChem BioAssay (NCATS).
Values joined by “and” are separate entries in the source; they are usually repeats but may differ in a detail not shown here. Identical values can stand only once. Inconclusive results are not listed. A call without a number means that no potency is given here. Values without a mark were called inactive. Active and inactive are the calls of the source. Calls come from the whole dose curve; as a rule, active = well fitted inhibition curve with a large enough effect; inconclusive = small, poorly fitted or top-dose-only effect; inactive = flat fitted curve, though single readings scatter.

test: P-glycoprotein substrates identified in KB-8-5-11 adenocarcinoma cell line, qHTS therapeutic library screen (AID 1346987); settings: KB-8-5-11 (P-gp overexpressing) viability, CellTiter-Glo, 72 h; series mostly up to 44.5 µM; note: nearly all actives have a fitted effect of over 65% in size
Procedure, shortened: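 KB-8-5-11: colchicine-selected sub-line of KB-3-1 over-expressing P-gp; assay medium lacked colchicine. 72 h drug exposure at 37 degree C, CellTiter-Glo.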
Potency is the fitted concentration of half-maximal effect.

Compound | Potency | activity change, negative = cytotoxicity | outcome
COc1cc2c(cc1O)CCN[C@]21CS[C@@H]2c3c(OC(C)=O)c(C)c4c(c3[C@H](COC1=O)N1[C@@H]2[C@H]2c3c(cc(C)c(OC)c3O)C[C@@H]([C@@H]1O)N2C)OCO4 | 1.46 µM (active) and 1.41 µM (active) | – | –
C/C=C(\C)C(=O)O[C@@H]1CC2[C@@H](CC=C3C[C@@H](O[C@H]4C[C@H](OC)[C@H](O[C@H]5C[C@H](OC)[C@H](O[C@H]6C[C@H](OC)[C@H](O[C@H]7C[C@@H](OC)[C@H](O[C@@H]8O[C@H](CO)[C@@H](O)[C@H](O)[C@H]8O)[C@@H](C)O7)[C@@H](C)O6)[C@@H](C)O5)[C@@H](C)O4)CC[C@@]32C)[C@@]2(O)CC[C@H](C(C)=O)[C@@]12C (stereo not given in full) | – | 3.56% [at 9.29 µM] | –
C[C@@H]1O[C@@H](O[C@H]2[C@H](O)[C@@H](O)[C@H](OC[C@H]3O[C@@H](OC(=O)[C@]45CCC(C)(C)C[C@H]4C4=CCC6[C@@]7(C)C[C@H](O)[C@H](O[C@@H]8O[C@H](CO)[C@@H](O)[C@H](O)[C@H]8O)[C@@](C)(C(=O)O)C7CC[C@@]6(C)[C@]4(C)CC5)[C@H](O[C@@H]4O[C@H](CO)[C@@H](O)[C@H](O)[C@H]4O)[C@@H](O)[C@@H]3O)O[C@@H]2CO)[C@H](O)[C@H](O)[C@H]1O (stereo not given in full) | – | – | inactive [at 9.29 µM]
IC(I)I | inactive | – | –
O=C(O)c1n[nH]c2c1C[C@H]1C[C@@H]21 | inactive | – | –
C#CCOc1ccc2c(C)cc(=O)oc2c1 | inactive | – | –
C[C@@H]1O[C@@H](O[C@H]2[C@H](O[C@H]3CC[C@@]4(C)C(CC[C@]5(C)C4CC=C4C6CC(C)(C)CC[C@]6(C(=O)O[C@@H]6O[C@H](CO[C@@H]7O[C@H](CO)[C@@H](O[C@@H]8O[C@@H](C)[C@H](O)[C@@H](O)[C@H]8O)[C@H](O)[C@H]7O)[C@@H](O)[C@H](O)[C@H]6O)CC[C@]45C)[C@]3(C)CO)OC[C@H](O)[C@@H]2O)[C@H](O)[C@H](O)[C@H]1O (stereo not given in full) | – | – | inactive [at 9.29 µM]
C=C1CC2C3(C)C(OC(C)=O)CC(=O)OC(C)(C)C3C(O)C(OC(C)=O)C2(C)C2C(=O)OC(C)C(=O)C12C (stereo not given) | inactive | – | –
O=C(O[C@H]1[C@@H]2C=CO[C@@H](O[C@@H]3O[C@H](CO)[C@@H](O)[C@H](O)[C@H]3O)[C@@H]2[C@@]2(CO)O[C@@H]12)c1ccc(O)cc1 | inactive | – | –
CC(=O)Oc1c(C)cc(OCC(O)CNC(C)C)c(C)c1C (stereo not given) | inactive | – | –
CC(C)C(=O)c1cn(CC(=O)COc2ccc(Oc3ccccc3)cc2)c2ccc(C(=O)O)cc12 | inactive | – | –
CC(C)(O)C1CCC2(C)C3C(O)C4C(C13)C42CO (stereo not given) | inactive | – | –
COC(=O)[C@H]1[C@H]2C[C@@H]3c4[nH]c5ccccc5c4CCN3C[C@H]2C[C@@H](OC(=O)c2cc(OC)c(OC)c(OC)c2)[C@@H]1OC | 4.11 µM (active) | – | –
CC1=C(/C=C/C(C)=C/C=C/C(C)=C/C=C/C=C(C)/C=C/C=C(C)/C=C/C2=C(C)CCCC2(C)C)C(C)(C)CCC1 | inactive | – | –
NC(=O)c1ccc(OCC2NC(=O)C3CCCN3C2=O)cc1 (stereo not given) | inactive | – | –
Cc1cc(C)c(S(=O)(=O)N(Cc2ccc(-c3cccc(S(C)(=O)=O)c3)cc2)Cc2ccc(C(F)(F)F)o2)c(C)c1 | inactive | – | –
C[C@@H]1CC[C@]2(C(=O)O[C@@H]3O[C@H](CO)[C@@H](O)[C@H](O)[C@H]3O)CC[C@]3(C)C(=CCC4[C@@]5(C)C[C@@H](O)[C@H](O)C(C)(C)C5CC[C@]43C)C2[C@]1(C)O (stereo not given in full) | inactive | – | –
CCOc1ccc(C(Nc2ccccn2)c2ccc3ccc(C)nc3c2O)cc1C (stereo not given) | inactive | – | –
Cc1ccc(C(=O)Nc2ccc(Oc3cc4cnn(C)c4cc3-c3cn[nH]c3)c(F)c2)c(=O)n1-c1ccc(F)cc1 | 4.61 µM (active) | – | –
C=C1C[C@@]23CC[C@@H]4[C@](C)(C(=O)O)CCC[C@@]4(C)C2=CC[C@H]1C3 | inactive | – | –

Compound | Potency | activity change, negative = cytotoxicity | outcome
C[C@]12CCC(=O)C=C1[C@@H](O)C[C@@H]1[C@@H]2[C@@H](O)C[C@@]2(C)[C@H]1CC[C@]2(O)C(=O)CO | inactive | – | –
C/C1=C\C[C@H](O[C@@H]2O[C@H](CO)[C@@H](O)[C@H](O)[C@H]2O)/C(C)=C/[C@H]2OC(=O)[C@H](C)[C@@H]2CC1 | inactive | – | –
CC[C@@H](C(=O)O)[C@@H]1O[C@@H]([C@@H](C)[C@H](O)[C@H](C)C(=O)[C@H](CC)[C@H]2O[C@]3(C=C[C@@H](O)[C@]4(CC[C@@](C)([C@H]5CC[C@](O)(CC)[C@H](C)O5)O4)O3)[C@H](C)C[C@@H]2C)[C@@H](C)C[C@@H]1C | 2.31 µM (active) | – | –
CC(C)CC(=O)OC[C@H]1O[C@@](COC(=O)CC(C)C)(O[C@H]2O[C@H](CO)[C@@H](O)[C@H](O)[C@H]2O)[C@@H](OC(=O)CC(C)C)[C@@H]1OC(=O)CC(C)C | inactive | – | –
C=C1CCC2(OC1)OC1CC3C4CC=C5CC(O)CC(O[C@@H]6OC[C@@H](O)[C@H](O)[C@H]6O)C5(C)C4CCC3(C)C1(O)C2C (stereo not given in full) | inactive | – | –
O=C1CC(c2ccc([N+](=O)[O-])cc2)=NN1c1ccccc1 | inactive | – | –
O=S(=O)(Nc1ccc(C(O)(C(F)(F)F)C(F)(F)F)cc1)c1cccs1 | inactive | – | –
C[C@H](NCc1ccc(OCc2ccccc2F)cc1)C(N)=O | inactive | – | –
CC1CCC2(C)C(CC(O)C(O)C23CO3)C1(C)CCC1=CC(O)OC1=O (stereo not given) | inactive | – | –
COc1cc(C2OCC3C(c4ccc(OC5OC(CO)C(O)C(O)C5O)c(OC)c4)OCC23)ccc1O (stereo not given) | inactive | – | –
CCC[C@@H]1C[C@@H](C(=O)N[C@@H]([C@H]2O[C@H](SC)[C@H](OP(=O)(O)O)[C@@H](O)[C@H]2O)[C@H](C)Cl)N(C)C1 | inactive | – | –
CC(=O)N(O)CCCCCN1C(=O)CCC1=O | inactive | – | –
COC(C(=O)C(O)C(C)O)C1Cc2cc3cc(OC4CC(OC5CC(O)C(O)C(C)O5)C(O)C(C)O4)c(C)c(O)c3c(O)c2C(=O)C1OC1CC(OC2CC(OC3CC(C)(O)C(O)C(C)O3)C(O)C(C)O2)C(O)C(C)O1 (stereo not given) | inactive | – | –
COc1cc([C@@H]2Oc3c(OC)cc(CCCO)cc3[C@@H]2CO[C@@H]2O[C@H](CO)[C@@H](O)[C@H](O)[C@H]2O)ccc1O | inactive | – | –
CC(=O)N1c2ccccc2C2(O)CC3C(=O)NC(CC(C)C)C(=O)N3C12 (stereo not given) | inactive | – | –
O=C(O)c1cc(O)c2cccc(O)c2c1O[C@@H]1O[C@H](CO)[C@@H](O)[C@H](O)[C@H]1O | inactive | – | –
Cc1nn(C)c2c1C(c1ccc(C(F)(F)F)cc1)C(C#N)=C(N)O2 (stereo not given) | inactive | – | –
NCc1c[nH]c(=S)n1C1CCc2c(F)cc(F)cc2C1 (stereo not given) | inactive | – | –
O=C1NCc2nc3ccccc3c(=O)n2C1Cc1c[nH]c2ccccc12 (stereo not given) | inactive | – | –
CC12CC34C=CC(=O)C(C)(CCC(=O)O)C3C(CC1C4)O2 (stereo not given) | inactive | – | –
